Glyco luc inh – N-linked glycosylation inhibition; reporter increase, % at 12.5 µM; D54 ERlucT glycosylation luciferase reporter, 24 h; percent of 100 nM tunicamycin response; 0.23% of 360,000 active;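 active means mean luciferase reporter signal, scaled so untreated is 0 and the glycosylation-blocking control 100, at or above a set limit in every replicate; inconclusive means mean reaches the limit but not every replicate does; inactive means mean below the limit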;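 further: luciferase carries N-glycosylation sites so blocking glycosylation raises the light; 0% = median of neutral control wells and 100% = median of 100 nM tunicamycin wells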
DENV2 CPE – inhibitors of DENV2 cytopathic effect; 1.7% of 350,000 active; AID 651640; CPE inhibition, % at 9.99 µM; DENV2-infected cells, cytopathic effect rescue, plate reader; in the data active means CPE inhibition above about 20%, passing the limit was not always enough; inconclusive means no clear call, values can overlap the other calls; tested in BHK-21 cells;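 further: 0% = median of neutral control wells and 100% = median of positive control wells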
PglD DTNB – inhibitors of Campylobacter jejuni PglD acetyltransferase | purified PglD enzyme, DTNB colorimetric CoA detection | inhibition, % at 12.5 µM | 0.098% of 360,000 active | AID 602405; in the data active means inhibition above about 16%, passing the limit was not always enough; inconclusive means no clear call, values can overlap the other calls
Rtt109 HAT inh – inhibitors of Candida albicans Rtt109/Vps75 histone acetyltransferase. Q5AAJ8. purified Rtt109/Vps75, ThioGlo CoA-SH fluorescence, 4 h. inhibition, % at 34.9 µM. 0.16% of 330,000 active. AID 540336;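 active means inhibition of at least 50% in every replicate; inconclusive means best replicate reaches 50% inhibition but some replicates fall short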
Target sequence (Q5AAJ8 whole entry, looked up): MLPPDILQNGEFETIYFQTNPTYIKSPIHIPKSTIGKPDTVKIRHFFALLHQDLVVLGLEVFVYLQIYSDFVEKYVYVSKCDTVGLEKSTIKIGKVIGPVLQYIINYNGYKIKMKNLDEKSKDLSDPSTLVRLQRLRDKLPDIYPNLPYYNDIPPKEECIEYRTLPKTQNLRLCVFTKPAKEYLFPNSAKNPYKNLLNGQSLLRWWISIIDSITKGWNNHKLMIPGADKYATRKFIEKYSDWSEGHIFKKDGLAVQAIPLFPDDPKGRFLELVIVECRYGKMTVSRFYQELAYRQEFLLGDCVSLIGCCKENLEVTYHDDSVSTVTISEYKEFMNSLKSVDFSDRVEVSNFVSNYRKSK
PglD confirm – confirmation of Campylobacter jejuni PglD acetyltransferase inhibitors; 320 tested, under 10 active; Purified C. jejuni PglD, DTNB absorbance 412 nm; shares compounds with PglD DTNB; AID 743156; inhibition, % at 20 µM;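 active means mean inhibition across replicates of at least 20% with every single replicate also at 20% or more; inconclusive means mean inhibition at least 20% but some replicate falls below 20%; inactive means mean inhibition under 20% and not all replicates reach it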;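 further: initial rate of CoA release by acetyl transfer from AcCoA to the UDP-4-amino sugar; 0% = median of neutral control wells and 100% = median of positive control wells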
* hit, by the source's call; ? = inconclusive; / = no result given; ! = repeats disagree. The sample as a whole holds a higher share of hits than the screen did.

SMILES	Glyco luc inh	DENV2 CPE	PglD DTNB	Rtt109 HAT inh	others
COC(=O)[C@@H]1[C@@H](CO)[C@@H]2Cn3c(ccc(C4=CCCCC4)c3=O)[C@H]1N2C(=O)NC(C)C	/	-10	5	/
C/C=C/c1ccc(C2[C@@H]3CN(C(=O)CN(C)C)C[C@H]2N3)cc1 (stereo partly specified)	/	2	/	/
COC(=O)[C@@H]1[C@@H](CO)[C@@H]2Cn3c(cccc3=O)[C@H]1N2CCc1ccccc1	/	-2	2	/
C/C=C/c1ccc([C@H]2[C@@H](CO)N3CCCCN(C(=O)Cc4ccncc4)C[C@@H]23)cc1	/	140*	0	/
CC1=C2C[C@H]3[C@@H](CC=C4C[C@@H](O)CC[C@@]43C)[C@@H]2CC[C@]12O[C@@H]1C[C@H](C)CN[C@@H]1C2C (stereo partly specified)	/	-13	/	/
CN1C(=O)C(=Cc2sc(=O)n(-c3ccccc3)c2N(C)C)C(=O)N(C)C1=O	29*	-2	-10	12
Cc1ccc(N2Cc3ccccc3C2=N)cc1[N+](=O)[O-]	1	/	/	-1
COC(=O)C1=C(c2ccccc2)C[C@@H]2CC[C@H]1N2C(=O)N1CCOCC1	-1	38*	-1	2
COC(=O)[C@H]1[C@H](CO)[C@H]2Cn3c(ccc(/C=C/c4ccccc4)c3=O)[C@@H]1N2C(=O)C1CC1	/	-11	-1	/
COC(=O)C1=C(c2ccc(OC(F)(F)F)cc2)C[C@@H]2CC[C@H]1N2C(=O)N1CCC(O)CC1	2	13	-7	-4
COc1ccc(C#Cc2ccc([C@@H]3[C@@H](CO)N4CCCCN(C(=O)Cc5cccnc5)C[C@H]34)cc2)cc1	/	3	3	/
COC(=O)[C@H]1[C@H](CO)[C@H]2Cn3c(ccc(C4=CCCCC4)c3=O)[C@@H]1N2CC1CCCCC1	/	-7	/	/
COC(=O)[C@@H]1[C@@H](CO)[C@@H]2Cn3c(ccc(/C=C/c4ccccc4)c3=O)[C@H]1N2C(=O)C1CC1	/	-5	-3	/
NNc1n[nH]c(=S)n1N	2	17	2	139*
C/C=C/c1ccc([C@H]2[C@@H](CO)N3CCCCN(C(=O)Cc4ccncc4)C[C@H]23)cc1	/	?	2	/
CC(C)N1CCN(Cc2cc3c(cc2Cl)OCO3)CC1CCO (stereo unspecified)	-1	-2	-3	-5
N#Cc1cccc(-c2ccc([C@@H]3[C@@H](CO)N4CCCCN(C(=O)Cc5ccccc5)C[C@@H]34)cc2)c1	/	38*	2	/
O=c1oc2ccccc2c(O)c1C(c1ccc([N+](=O)[O-])cc1)c1c(O)c2ccccc2oc1=O	3	-1	-90	68*
Clc1ccccc1CN1CCNCC1	1	4	22*	-1	PglD confirm=0
COc1ccc(CC2C(=O)NC(C)C(=O)N(C)C3C(=O)N(C)C(Cc4ccc(O)c(c4)Oc4ccc(cc4)C3O)C(=O)NC(C)C(=O)NC(C)C(=O)N2C)cc1 (stereo unspecified)	-18	107*	/	-3
COc1cccc(-c2ccc([C@H]3[C@@H](CO)N4CCCCN(C(=O)Cc5ccncc5)C[C@@H]34)cc2)c1	/	27*	2	/
Cc1cc(=O)oc2cc(OCC(=O)N3CCC(C(=O)O)(c4ccccc4)CC3)ccc12	-1	75*	3	6
Clc1ccc(COC(Cn2ccnc2)c2ccc(Cl)cc2Cl)cc1 (stereo unspecified)	-1	9	-3	74*!
COC(=O)C1=C(c2ccc(OC(F)(F)F)cc2)C[C@@H]2CC[C@H]1N2C(=O)N1CCCCC1	0	48*	0	3
O=C(Cc1ccccn1)N1CCCCN2[C@H](CO)[C@H](c3ccc(C#Cc4ccccc4)cc3)[C@H]2C1	/	3	0	/
SMILES	Glyco luc inh	DENV2 CPE	PglD DTNB	Rtt109 HAT inh	others
Cc1cc(C)nc(N2Cc3ccccc3C2=N)n1	37*	1	-2	14
Cn1cc[n+](C)c1P(=S)(c1ccccc1)c1ccccc1	0	-3	-7	/
CC(=O)O[C@H]1C[C@@H]2OC3C=C(C)CCC3(C)[C@@]1(C)[C@@]21CO1 (stereo partly specified)	-18	106*	/	8
COC(=O)[C@@H]1[C@@H](CO)[C@@H]2Cn3c(ccc(-c4cncnc4)c3=O)[C@H]1N2S(=O)(=O)c1ccccc1C	/	17	3	/
O=C1CNC[C@H]2[C@H](c3ccc(Br)cc3)[C@@H](CO)N12	/	6	/	/
O=C(Cc1cccnc1)N1CCCCN2[C@H](CO)[C@@H](c3ccc(/C=C/c4ccccc4)cc3)[C@H]2C1	/	1	2	/
CC(C)N1CCN(Cc2cccc3c2OCO3)CC1CCO (stereo unspecified)	-1	1	21*	-1	PglD confirm=1
CCN1C[C@]2(COC)CC[C@H](OC)[C@@]34C5C[C@H]6C(=O)C5[C@](O)(C[C@H]6OC)[C@@](O)(C(OC)C23)[C@@H]14 (stereo partly specified)	2	44*	-6	-6
Cc1c(P(=S)(c2ccccc2)c2ccccc2)[n+]2ccccc2n1C	4	73*!	3	9
CC(C)c1oc(=O)cc2c1[C@@H](O)[C@H]1OC(=O)[C@@]3(C)C[C@@H](O)[C@@H](O)[C@@]2(C)C13 (stereo partly specified)	-20	87*	3	-9
COC(=O)[C@H]1[C@H](CO)[C@H]2Cn3c(ccc(-c4ccccc4F)c3=O)[C@@H]1N2Cc1ccncc1	/	4	2	/
N#Cc1cccc(-c2ccc([C@@H]3[C@H]4CN(C(=O)Cc5ccccc5)CCCCN4[C@H]3CO)cc2)c1	/	1	1	/
CCOC(=O)[C@@H]1[C@@H]2NC(=O)N(C)[C@@]1(C)Oc1ccccc12	/	8	1	/
O=C1NC(=O)N(c2ccccc2)C(=O)/C1=C/C=C/c1ccco1	29*	-2	-4	-2
O=C1CNC[C@H]2[C@@H](c3ccc(Br)cc3)[C@@H](CO)N12	/	-11	/	/
O=C(NCc1cccnc1)Nc1ccc([N+](=O)[O-])cc1	0	36*	-3	-1
COc1ccc(CCNCc2cccn2C)cc1OC	1	69*	2	-7
CCCN1[C@@H]2c3ccc(-c4ccc(F)cc4)c(=O)n3C[C@H]1[C@H](CO)[C@H]2C(=O)OC	/	-4	0	/
ClC1=C(Cl)C2(Cl)C3C(Cl)C=CC3C1(Cl)C2(Cl)Cl (stereo unspecified)	-5	28*	-5	7
O=C(NCc1cccnc1)Nc1ccccc1Cl	0	9	8	8
COC(=O)[C@H]1[C@H](CO)[C@H]2Cn3c(cccc3=O)[C@@H]1N2CCc1ccccc1	/	1	7	/
COC(=O)C1=C(c2cc3ccccc3o2)C[C@@H]2CC[C@H]1N2C(=O)N1CCOCC1	36*	?	7	-10
O=C(Cc1cccnc1)N1CCCCN2[C@H](CO)[C@H](c3ccc(/C=C/c4ccccc4)cc3)[C@H]2C1	/	25*	3	/
COc1ccc(C#Cc2ccc([C@@H]3[C@H](CO)N4CCCCN(C(=O)Cc5cccnc5)C[C@@H]34)cc2)cc1	/	27*	1	/
COC(=O)C1=C(c2ccc3ccccc3c2)C[C@@H]2CC[C@H]1N2C(=O)N1CCOCC1	3	-9	-3	-5
O=C(Cc1cccnc1)N1CCCCN2[C@@H](CO)[C@@H](c3ccc(C#CC4CC4)cc3)[C@@H]2C1	/	-2	4	/
COC(=O)[C@@H]1[C@@H](CO)[C@@H]2Cn3c(cccc3=O)[C@H]1N2C(=O)C1CCCC1	/	-1	-2	/

Source: PubChem BioAssay (Broad Institute)
